# Pf apPOL inh – Pf-apPOL DNA polymerase inhibition | Recombinant Pf-apPOL, molecular beacon fluorescence, 1.5 h | inhibition, % at 10 µM | 210,000 tested, 0.25% active
# mHTT-CaM PPI inh – inhibitors of human mutant huntingtin-calmodulin interaction. P42858. AlphaScreen His-mHTT/GST-CaM binding, luminescence. inhibition, % at 15 µM. 190,000 tested, 3.6% active;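 further: 0% = both proteins with DMSO and 100% = one protein alone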
# Numbers without * were called inactive; x = not tested or not shown; ! = not active in a repeat. An excerpt weighted towards active compounds, which were near 3.6% of everything screened. No stated cut-off is given here; in the data, active means inhibition above about 50%; inactive means the rest.
SMILES,Pf apPOL inh,mHTT-CaM PPI inh
CC(=O)N1/C(=C/c2ccncc2)C(=O)c2ccccc21,-7.0,-4.0
CCOc1ccc(Nc2nc(-c3ccccc3)cs2)cc1,-2.1,8.9
COc1ccc(C(NC(C)=O)c2ccc3cccnc3c2O)cc1 (centres undefined),4.1,100.0*
O=c1[nH]c(CN2CCOCC2)nc2ccccc12,-18.1,x
CC(=O)Nc1ccc2c(c1)OCCO2,-1.8,x
COc1ccc(Cl)cc1NC(=O)N1CC2CCCN2c2ccccc21 (centres undefined),-2.8,74.4*
Cc1[nH]c2ccccc2c1C(C[N+](=O)[O-])c1cc(Cl)c2c(c1)OCO2 (centres undefined),1.0,62.0*
N#Cc1sc2nc(-c3ccccc3)c3c(c2c1N)CCCC3,-0.5,-24.0
Cc1nnsc1C(=O)N1CCN(Cc2nc3ccccc3[nH]2)CC1,-6.1,-14.9
Cc1cccc(-n2cc(C3CCN(C(=O)C4CCCC4)CC3)cn2)c1,-3.2,-9.7
Cc1sc2ccn(C)c(=O)c2c1C(=O)N1CCN(c2cccc(Cl)c2)CC1,-1.0,96.0*
COCCNC(=O)CNc1c(-c2ccccc2)nc2ccccn12,3.0,-0.6
Cc1noc(C2CN(Cc3ccsc3)C2)n1,-1.8,-11.9
CC1CCC(NC(=O)C2c3ccccc3C(=O)N2Cc2ccccc2Cl)CC1 (centres undefined),-2.9,8.0
COC(=O)c1ccccc1NC(=O)C=NO,-4.8,x
CCC(C)(C)NC(=O)c1cn2c(n1)CCCC2,-1.1,-1.9
Cc1cccc(NCC(O)Cn2c(C)c(C)c3ccccc32)c1C (centres undefined),-6.3,93.0*
O=C(Nc1nc(-c2cc([N+](=O)[O-])cs2)cs1)c1cc(-c2ccco2)on1,3.5,-10.4
COc1ccccc1N1CCN(C(=O)COc2ccc(Br)cc2C)CC1,-4.5,23.3
O=C(c1cn(-c2ccc(F)cc2F)c(=O)c2ccccc12)N1CCC(Cc2ccccc2)CC1,-4.2,61.0*
COc1ccc(-n2nc3c(c2NC(=O)C24CC5CC(CC(C5)C2)C4)CS(=O)(=O)C3)cc1,-0.7,15.0
Oc1ccc(N2Cc3ccccc3C2)cc1,-8.4,100.3*
Cc1cccc(NC(=O)c2cc(I)ccc2Cl)c1,-8.1,-30.1
CCCn1cc(C2=CCN(C(=O)Nc3ccc4c(c3)OCCO4)CC2)c2cccnc21,-4.2,59.3*
CC1C2CC(C(C(Nc3ccccc3)c3ccccc3)C2=O)C1(C)C (centres undefined),-11.9,-11.0
SMILES,Pf apPOL inh,mHTT-CaM PPI inh
COCCN=C1Nc2ccccc2NC12CCCN(C(=O)c1n[nH]c3ccccc13)C2 (centres undefined),-6.8,75.7*
COc1ccc(-c2noc(C3CCN(CC(=O)Nc4ccc(F)cc4C)CC3)n2)cc1,-6.2,-2.3
CCN1C(=O)C(=Cc2ccc(O)c(OC)c2)SC1=S,-25.8,38.8
CCc1cc2c(=O)c(-c3nc4ccccc4n3C)c(C(C)(C)C)oc2cc1O,2.6,-5.7
O=C1CC(c2ccccc2)CC2=C1C(c1ccc(F)c(Br)c1)Nc1ccccc1N2 (centres undefined),-4.6,59.0*
O=C(c1ccc(SCCN2CCOCC2)nc1)N1CCOCC1,-2.4,-8.9
O=C1OCC2=C1C(c1ccc(F)cc1)Sc1ccccc1N2 (centres undefined),1.4,2.0
Cc1ccc(CNC(=O)C2c3ccccc3CC(=O)N2C)o1 (centres undefined),-0.2,3.6
CS(=O)(=O)c1ccc(N2CC(c3nnc(NC(=O)c4ccco4)o3)CC2=O)cc1 (centres undefined),-1.3,34.9
CC1=CC(=O)C=C(C)C1=NS(=O)(=O)c1ccccc1,4.6,5.0
Cn1nc(-c2nc(-c3ccccc3F)no2)c2c1CCN(C(=O)c1ccco1)C2,-3.6,1.9
COc1cccc(-c2nc(C3CCN(C(=O)c4ccc(Cl)c(Cl)c4)CC3)no2)c1,2.1,97.1*
CCc1onc(C)c1C1CCCN1Cc1sccc1C (centres undefined),1.3,-58.0
Brc1ccc2c(c1)NC(c1ccccc1)=NC(c1ccncc1)=N2,-5.0,70.7*
O=C(Oc1ccc2c(c1)OC(=Cc1cccnc1)C2=O)c1ccncc1,6.0,24.4
O=C1CSC(c2cn(-c3ccccc3)nc2-c2ccccc2)N1Cc1ccco1 (centres undefined),-3.1,59.0*
CC(C)Cn1c(=O)[nH]c2c(C(=O)N3CCN(c4ccccc4Cl)CC3)snc2c1=O,-5.0,-5.1
CC1CCN(c2nnc(C(=O)N(C)Cc3ccccc3)c3ccccc23)CC1,6.4,3.7
Cc1ccnc(NC(c2cccnc2)c2ccc3cccnc3c2O)c1 (centres undefined),4.3,100.0*
COc1cc(Sc2ccc(Cl)cc2)ccc1[N+](=O)[O-],-6.5,x
COCCN(CCOC)Cc1c(O)ccc2c1OC(=Cc1ccncc1)C2=O,-9.7,5.4
CCN(c1cccc(C)c1)S(=O)(=O)c1ccc2c(c1)CC(C)N2C(C)=O (centres undefined),2.1,7.0
COc1ccc(-c2nc(NCc3ccccc3)c3ccccc3n2)cc1OC,-1.2,14.0
CN(C)C(=O)c1cc2c(s1)CCC(C(=O)NCCc1ccccn1)C2 (centres undefined),-3.2,-5.2
COc1cc(-c2nc3n(n2)C(c2ccccc2)C2=C(CCCC2=O)N3)cc(OC)c1OC (centres undefined),-2.6,52.4*
SMILES,Pf apPOL inh,mHTT-CaM PPI inh
Cc1nc(C)c(CC(=O)NCCn2nc(-c3ccco3)ccc2=O)s1,0.4,-0.8
COc1ccc(NC(=O)Nc2nc(CCC(=O)NCc3ccccn3)cs2)cc1,-5.4,-10.4
Cc1cc(C)n(-c2nc(N3CCOCC3)nc(C)c2[N+](=O)[O-])n1,68.9*!,-1.0
CC1CN(C(=O)Cc2c[nH]c3ccccc23)CC1c1nc(-c2cccnc2)no1 (centres undefined),-1.1,20.4
CNC(=O)CSc1ncc(-c2ccc(Br)cc2)n1Cc1ccccc1,-7.8,69.1*
O=C1C2=C(Nc3ccccc3SC2c2ccc([N+](=O)[O-])cc2)c2ccccc21 (centres undefined),-6.7,66.0*
COc1ccc(Br)c(C(=O)C(C#N)=Cc2ccc(N(C)C)cc2)c1,-101.3,x
COc1cccc2cc(-c3cc(=O)oc4cc(C)c(OCC(=O)OC(C)(C)C)cc34)oc12,5.6,2.3
Cc1noc(C)c1S(=O)(=O)N1CCC(CC(=O)NCCCN2CCCC(C)C2)CC1 (centres undefined),-3.3,5.9
COc1ccccc1/C=C/CN1CCN(c2ccc([N+](=O)[O-])cc2)CC1,-3.1,53.1*
Cc1cc2c(cc1C)NC(CC(=O)Nc1ccccc1OC(F)F)C(=O)N2 (centres undefined),5.3,50.0*!
CCc1noc(C2(NC(=O)c3nccc4ccccc34)CCCCC2)n1,-5.0,-7.3
CCCCC(=O)Nc1c2c(nn1-c1ccccc1C)CS(=O)C2 (centres undefined),-1.7,2.0
CC1=NN2C(C1)c1ccccc1OC21C(=O)Nc2ccccc21 (centres undefined),-13.4,80.0*
O=C(NCc1ccccc1)N1CCC2(CC1)Nc1cc(F)ccc1-n1cccc12,-1.7,50.7*
Cn1nc(COc2ccc(F)cc2)c2c1CCN(C(=O)Nc1ccc(F)c(Cl)c1)C2,-2.1,54.7*
Cc1ccc(CN2CC(=O)N(Cc3cccnc3)C(c3cccs3)C2=O)cc1 (centres undefined),-3.8,-4.2
Cc1ccc(-n2nnc(C(=O)O)c2C(F)(F)F)cc1C,2.8,4.1
COc1ccccc1N1CCN(C(=O)c2cn(-c3ccc(F)cc3F)c(=O)c3ccccc23)CC1,-4.0,36.0
COc1ccc(-c2ccc3cc(OC)c(OC)cc3c2O)cc1OC,x,21.4

# Screening results from PubChem.
